# Shown are actives, neighbours in structure and some others; about 7.7% of the full set was active somewhere.
# Sm TGR block = qHTS Assay for the Inhibitors of Schistosoma Mansoni Peroxiredoxins. Schistosoma mansoni thioredoxin glutathione reductase (TGR), Q962Y6. purified TGR, DTNB reduction, TNB absorbance 405 nm. Potency, µM (highest dose often 114 µM), without a hit: at the top dose activity change, negative = inhibition, usual class: inhibitors. hit rate 3% among 360,000. AID 485364, 2010; note: potency is the fitted concentration of half-maximal effect; nearly all actives have a fitted effect of over 60% in size
#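 Kinetic colorimetric format: TGR-catalysed, NADPH-driven DTNB reduction monitored via TNB absorbance. Enzyme dispensed at 20 nM; compound exposure 15 min at room temperature before reaction start.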
# RE007 growth inh = qHTS Assay for Inhibitors of the HIV-1 protein Vpr; S. pombe RE007 Vpr strain, BacTiter-Glo ATP luminescence, 24 h; Potency, µM (highest dose often 92.2 µM), without a hit: at the top dose activity change, negative = less growth, usual class: inhibitors; hit rate 0.21% among 360,000; active = well fitted falling curve with a large enough effect; inconclusive = small, poorly fitted or top-dose-only effect; inactive = no such curve, though single readings can be large or run the other way; note: potency is the fitted concentration of half-maximal effect; nearly all actives have a fitted effect of over 50% in size
#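 Fission yeast RE007 carrying one integrated HIV-1 vpr copy, seeded at OD 0.01 in PMG+AL medium with 23 nL pinned compound. Grown 24 h at 30 degrees; viability read by BacTiter-Glo luminescence after 5 min.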
# HCMV antiviral = qHTS Assay for inhibitors of the human cytomegalovirus (HCMV); activity change, negative = inhibition, % at 57.5 µM; HFF cells, HCMV-luciferase reporter, 72 h; active compounds read low; AID 1259415, 2018; hit rate 4.5% among 410,000; in the data active = activity change below about -60%; inconclusive = no clear call, values can overlap the other calls; inactive = above about -39%
#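 Steps: HFFs plated, 16 h 37C; compounds added; HCMV-luciferase added to MOI 1 PFU/cell; 72 h 37C; OneGlo reagent, 5 min room temperature; luminescence read, normalized to controls.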
# FMDV antiviral = High Throughput Screening for Foot and Mouth Disease Virus Antivirals | FMDV antiviral cell-based qHTS | hit rate 1.2% among 410,000 | Potency, µM (titrated, usually from 57.9 µM), inactives show at the highest dose activity change, negative = inhibition, most hits filed as inhibitors | AID 1159524, 2015; calls by dose curve; tested in HEK293T cells; note: read-out not given here; potency is the fitted concentration of half-maximal effect; nearly all actives have a fitted effect of over 45% in size
# TbPYK inhibitor = qHTS of Trypanosoma Brucei Inhibitors | pyruvate kinase (Trypanosoma brucei), Q57TT1 | TbPYK enzyme, Kinase-Glo Plus ATP luminescence, 45 min | Potency, µM (top dose mostly 76.8 µM), without a hit: at the top dose activity, negative = inhibition, actives largely listed as inhibitors | hit rate 0.12% among 410,000 | AID 624173, 2012; note: potency is the fitted concentration of half-maximal effect; nearly all actives have a fitted effect of over 50% in size
#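 Luminescent Kinase-Glo Plus end-point after 45 min room-temperature reaction of T. brucei pyruvate kinase started with 130 uM ADP (final). Buffer TEA 50 mM pH 7.2 with KCl, MgCl2, BSA, Tween-20; titration-based qHTS with fitted concentration-effect curves.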
# Giardia FBPA inh = qHTS Assay for Inhibitors of Fructose-1,6-bisphosphate Aldolase from Giardia Lamblia; A8B2U2; purified Giardia FBPA; Potency, µM (highest dose often 59.6 µM), for the others: at the highest dose activity, negative = inhibition, hits mostly inhibitors; hit rate 0.71% among 290,000; AID 2451, 2010; note: potency is the fitted concentration of half-maximal effect; nearly all actives have a fitted effect of over 55% in size
# Target sequence (A8B2U2 whole entry, looked up): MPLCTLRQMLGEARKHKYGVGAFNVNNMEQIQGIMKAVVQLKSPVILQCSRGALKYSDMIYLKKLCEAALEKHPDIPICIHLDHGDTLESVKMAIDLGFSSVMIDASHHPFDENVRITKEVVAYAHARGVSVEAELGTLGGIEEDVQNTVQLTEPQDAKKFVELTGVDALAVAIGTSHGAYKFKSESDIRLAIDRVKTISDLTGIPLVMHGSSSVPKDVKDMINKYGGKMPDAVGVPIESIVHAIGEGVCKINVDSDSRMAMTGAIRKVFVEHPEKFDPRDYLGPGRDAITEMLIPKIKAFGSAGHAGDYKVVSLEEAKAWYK
#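 Giardia FBPA (40 nM reagent) was preincubated 10 min at RT with compound (up to 57.5 uM final), then substrate plus GAPDH/TPI/NAD/arsenate coupling system with diaphorase/resazurin was added; resorufin fluorescence (525/598 nm) was read after 20 min.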
# Starred values were filed as active, the others as inactive; i = inactive; ? = inconclusive; · = no result shown; + = active, no number; [ ] = remark or other dose. Unless noted, calls come from the whole dose curve; as a rule, active = well fitted curve in the direction sought with a large enough effect; inconclusive = small, poorly fitted or top-dose-only effect, or another doubt; inactive = no such curve, though single readings can be large; an effect the other way counts as inactive or inconclusive. % is set by controls: 0 for no effect and ±100 for the full control effect.
SMILES,Sm TGR block,RE007 growth inh,HCMV antiviral,FMDV antiviral,TbPYK inhibitor,Giardia FBPA inh
COc1ccc(NC(=O)Cc2coc3cc(C)c(C(C)C)cc23)cc1S(=O)(=O)N1CCOCC1,-31%,10%,-67*,0%,-11%,-21%
COc1ccc2c(c1)c1c(c(=O)n(-c3ccccc3)c(=O)n1CC(=O)NCCC1=CCCCC1)n2C,1%,·,23,-2%,-2%,·
Cc1ccc(-c2cc(C(=O)N/N=C/c3ccc([N+](=O)[O-])o3)c3ccccc3n2)o1,40µM*,-16%,-21,-17%,-12%,·
Cc1cc(/C=C2\SC(=S)N(C)C2=O)c(C)n1-c1ccccc1O,·,-9%,0,?,-6%,·
CCC1CN(C(=O)N2CCC(C(=O)NCCc3ccc(Cl)cc3)CC2)c2ccccc2O1 (stereo unspecified),-5%,·,-14,0%,0%,·
C/C(=N\NC(=O)c1ccccc1C)c1cccnc1,0%,-6%,-34,36%,-11%,24%
Cc1cccc(NC(=O)C2CCCN(S(=O)(=O)c3ccc(Br)s3)C2)c1 (stereo unspecified),-2%,·,25,-3%,2%,·
Cc1ccsc1/C=C1\C(=O)NC(=S)N(C)C1=O,25µM*,-1%,-102*,32µM*,?,-3%
NC(=O)C1CCN(C(=S)c2ccc(-c3ccc(Br)cc3)o2)CC1,-29%,-5%,61,73%,?,3.5µM*
CCN1/C(=C/c2cc[n+](CCCS(=O)(=O)[O-])c3ccccc23)Sc2ccccc21,-4%,-6%,?,-19%,-3%,-5%
COC(=O)C[C@@H]1C[C@H]2c3cc(NC(=O)Nc4ccccc4F)ccc3O[C@H]2[C@@H](CO)O1,·,·,10,·,·,·
CC1=CC(C)(C)Nc2ccc(OC(=O)CN3C(=O)c4ccccc4C3=O)cc21,-19%,-19%,-100*,?,-8%,-10%
O=C(Nc1nc2cc3c(cc2s1)OCO3)C1=COCCO1,-4%,?,-71*,-83%,?,-30%
Cc1ccccc1-c1nc(CS(=O)(=O)CC(=O)Nc2c(C)cccc2C)c(C)o1,?,·,-78*,-30%,4%,·
CC1=Nc2cc(C(=O)NCCCOC(C)C)ccc2Sc2ccc(C)cc21,-15%,5%,-76*,15%,2%,2%
NC(N)=NN=C(/C=C/c1ccc([N+](=O)[O-])o1)/C=C/c1ccc([N+](=O)[O-])o1,·,·,·,·,3%,·
Cc1cccc(N2CCN(C(=O)C3CCCCC3)CC2)c1C,13%[11.4 µM],3%,-38,·,4%,0%
C1=CC(Cc2cncs2)c2ccccc21 (stereo unspecified),50µM*,-17%,?,20%,0%,·
COc1ccc(CCNC(=O)Cn2nc(C)n3c(cc4occc43)c2=O)cc1OC,-10%,·,-1,1%,-3%,·
Cc1cccn2c(=O)c(C=O)c(Sc3ncccn3)nc12,22µM*,-9%,198,?,-9%,1%
CC1CCc2c(sc3ncnc(SCC(=O)N(C)C4CCS(=O)(=O)C4)c23)C1 (stereo unspecified),·,-2%,+,-6%,-5%,·
Nc1ccccc1C(=O)c1ccccc1,6%,-5%,20,-12%,2%,0%
Cc1ccc2c(c1)N(C(=O)c1ccc(F)cc1)C(C)(C)CC2(C)c1ccccc1 (stereo unspecified),1%,·,-16,?,-5%,·
CCCCCCOC(=O)C[N+](C)(C)CCOC1CC2CCC1(C)C2(C)C (stereo unspecified),-12%,14%,-19,-5%,-5%,4%
CC(=O)NC(CCS(C)(=O)=O)C(=O)Nc1cccc(C(C)=O)c1 (stereo unspecified),45µM*,7%,1,14%,-4%,-1%
SMILES,Sm TGR block,RE007 growth inh,HCMV antiviral,FMDV antiviral,TbPYK inhibitor,Giardia FBPA inh
CCOc1ccc(-n2nc(CO)c(C(=O)NCc3ccc(Cl)cc3)n2)cc1,8%,·,?,1%,0%,·
COc1cc2c(c(OC)c1OC)-c1c(cc3c(c1OC)OCO3)CC(C)C(C)(O)C2 (stereo unspecified),·,·,·,·,1%,·
CC(=O)Nc1ccc(/C(C)=N/Nc2nc(Nc3cccc4ccccc34)nc(N3CCOCC3)n2)cc1,3%,5%,-62*,0%,-4%,-1%
O=C1C(=O)N(CCN2CCOCC2)C(c2ccccn2)/C1=C(/O)c1ccc(F)cc1 (stereo unspecified),28µM*,-9%,-21,12%,?,?
c1ccc(-n2c(SCc3nc(-c4cccs4)no3)nnc2-c2ccco2)cc1,45µM*,7%,-40,·,5%,-30%
CCCCCNC(=O)C(=O)C(=O)c1cc(OC)c(OC)c(OC)c1,·,·,18,·,·,·
CCOc1ccc(NC(=O)CC2CC(C)(C)OC2=O)cc1 (stereo unspecified),6%,9%,35,21%,2%,0%
CCCOCc1cc(CN2CCN(c3ccccc3OC)CC2)c(O)c2ncccc12,40µM*,·,-100*,-26%,4%,·
COc1ccc(OC)c2[nH]c(C(=O)N/N=C/c3ccccc3O)cc12,-9%,·,-93*,?,3%,-19%
COc1ccc(CN2CCC3(CC2)c2ccccc2[C@@H](NC(=O)c2ccccc2OC)[C@@H]3O)cc1O,·,·,·,-9%,·,·
Cc1cc(C)cc(NCc2cc3c(cc2[N+](=O)[O-])OCO3)c1,4%,2%,4,·,0%,-13%
CCCc1nc2sc3c(c2c(=O)n1NC(=O)c1ccco1)CC(C)(C)OC3,11µM*,-2%,-21,-18%,4%,7%
COc1cccc([C@@H]2Oc3ccc(OC)cc3/C(=N/OC[C@@H](C)[C@H](OCc3ccccc3)C(C)C)[C@@H]2O)c1,·,·,·,·,·,-1%[12.9 µM]
COc1ccc(CNC(=O)Cn2c(SCC(=O)Nc3ccc(C)c(C)c3)nc3ccccc32)cc1,-4%,·,-67*,-12%,-1%,·
FC(F)(F)c1nnc2c(Sc3ccc(Cl)cc3)nc3ccccc3n12,-20%,-9%,-103*,?,-16%,1%
CC(=O)c1cccc(-c2csc3ncnc(Sc4nnnn4C)c23)c1,·,·,?,35µM*,-4%,·
